A short description of assay [1]: compound effects on lung adenocarcinoma cell viability – A549, calcein-AM fluorescence, 48 h, basal, profiling panel (AID 1162). Note: test concentration not given here. The conditions noted are these: higher = more signal.
A short description of assay [2]: compound effects on differentiated 3T3-L1 adipocyte viability – cell-based, 3T3-L1 adipocytes, calcein-AM fluorescence, 48 h, basal, profiling panel (AID 1163). Note: test concentration not given here. As to conditions: 3T3-L1 adipocytes viability, higher = more signal.
A short description of assay [3]: compound effects on hepatocellular carcinoma cell viability – HepG2, calcein-AM fluorescence, 48 h, basal, profiling panel (AID 1164). Note: test concentration not given here. As to conditions: higher = more signal.
The nature of assay [4]: compound effects on multiple myeloma cell viability – MM1S, calcein-AM fluorescence, 48 h, basal, profiling panel (AID 1165). Note: test concentration not given here. The conditions noted are these: higher = more signal.
A short description of assay [5]: calcein-AM signal in unstimulated myeloma cells – cell-based, calcein-AM fluorescence, 48 h, PK04 Diversity Set, profiling panel (AID 1166).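 Note: cells grown under basal conditions without added stimulus; test concentration not given here.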 The conditions noted are these: RPMI8226 myeloma viability, higher = more signal.
The nature of assay [6]: JC-1 mitochondrial signal, unstimulated HepG2 cells – cell-based, JC-1 fluorescence, 24 h, 100 nL compound, profiling panel (AID 1167). Note: test concentration not given here. As to conditions: HepG2 mitochondrial potential, higher = more signal.
The nature of assay [7]: JC-1 mitochondrial signal, unstimulated adipocytes – cell-based, JC-1 fluorescence, 3T3-L1 adipocytes, 24 h, 100 nL compound, profiling panel (AID 1168). Note: test concentration not given here. As to conditions: JC-1 mitochondrial fluorescence, higher = more signal, called active from +8 up or from −8 down.
The nature of assay [8]: JC-1 mitochondrial signal, unstimulated myeloma cells – cell-based, JC-1 fluorescence, RPMI8226, 24 h, 100 nL compound, profiling panel (AID 1169). Note: test concentration not given here. The conditions noted are these: JC-1 mitochondrial potential fluorescence, higher = more signal.
Assay [9] can be described thus: JC-1 mitochondrial signal, unstimulated MM1S myeloma – cell-based, JC-1 fluorescence, 24 h, 100 nL compound, profiling panel (AID 1170). Note: test concentration not given here. As to conditions: MM1S mitochondrial potential, higher = more signal.
The nature of assay [10]: resazurin metabolic signal in A549 cells – cell-based, resazurin fluorescence, 24 h, PK04 Diversity Set, profiling panel (AID 1171). Note: test concentration not given here. As to conditions: A549 viability, higher = more signal, called active from +8 up or from −8 down. (Alamar Blue is a resazurin reagent that responds to reducing activity.)
Assay [11] in a line: resazurin metabolic signal in HepG2 cells – cell-based, resazurin fluorescence, 24 h, PK04 Diversity Set, profiling panel (AID 1172). Note: test concentration not given here. As to conditions: HepG2 viability, higher = more signal.
A short description of assay [12]: budding yeast growth changes without added modifier – OD600, strain BY4716, 24 h, basal condition, primary screen (AID 1173). The conditions noted are these: S. cerevisiae BY4716 growth, OD600, 24 h; higher = more signal, called active from +8 up or from −8 down.
The nature of assay [13]: viability profiling in MM1S myeloma cells – cell-based, resazurin fluorescence, basal, 24 h, PK04 Diversity Set, profiling panel (AID 1174). Note: test concentration not given here. The conditions noted are these: higher = more signal, called active from +8 up or from −8 down.
Assay [14] deals with Dihydroorotate dehydrogenase (quinone), mitochondrial (Plasmodium falciparum (isolate 3D7)) (UniProt Q08210). The experiment in a line: inhibition of P. falciparum DHODH – biochemical, C-terminal His tag, absorbance 600 nm, primary screen (AID 1175).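 Note: recombinant parasite enzyme with a five histidine tag at its C terminus; test concentration not given here.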 As to conditions: PfDHODH enzyme, DCIP absorbance 600 nm; higher = more signal, called active from +8 up or from −8 down.
Chain of Dihydroorotate dehydrogenase (quinone), mitochondrial (Plasmodium falciparum (isolate 3D7)) (Q08210 whole entry, looked up): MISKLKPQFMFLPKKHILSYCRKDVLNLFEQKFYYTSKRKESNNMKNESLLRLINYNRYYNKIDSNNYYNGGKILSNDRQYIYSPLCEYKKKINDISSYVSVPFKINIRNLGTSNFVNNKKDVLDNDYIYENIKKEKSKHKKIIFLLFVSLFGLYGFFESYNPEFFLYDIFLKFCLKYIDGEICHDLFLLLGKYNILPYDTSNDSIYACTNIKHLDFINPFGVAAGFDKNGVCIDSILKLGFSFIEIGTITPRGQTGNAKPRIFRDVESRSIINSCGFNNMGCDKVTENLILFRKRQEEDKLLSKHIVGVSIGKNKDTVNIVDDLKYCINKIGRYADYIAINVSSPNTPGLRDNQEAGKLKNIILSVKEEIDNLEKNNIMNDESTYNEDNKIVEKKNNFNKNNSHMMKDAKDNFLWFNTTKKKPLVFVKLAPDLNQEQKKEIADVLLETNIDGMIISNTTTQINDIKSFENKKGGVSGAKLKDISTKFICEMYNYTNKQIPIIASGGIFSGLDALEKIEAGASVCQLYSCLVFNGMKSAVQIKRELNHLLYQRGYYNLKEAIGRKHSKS
Assay [15] can be described thus: inhibition of PAO1 biofilm formation – strain PAO1, LB-PBS medium, absorbance 600 nm, primary screen (AID 1176). Note: test concentration not given here. As to conditions: P. aeruginosa PAO1 growth/biofilm, A600, 12 h; higher = more signal.
Assay [16] in a line: growth modulation of vineyard yeast isolate – strain RM11-1a, OD600, basal, 24 h, primary screen (AID 1177).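 Note: cultures grown under basal conditions with no added stressor; test concentration not given here.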 The conditions noted are these: S. cerevisiae RM11-1a growth, OD600, 24 h; higher = more signal, called active from +8 up or from −8 down.
The nature of assay [17]: growth of efflux-deficient E. coli DRC39 – strain DRC39, OD650, 24 h, E. coli filamentation inducers, primary screen (AID 1178).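 Note: growth measured as culture turbidity by optical density at 650 nm; test concentration not given here.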 The conditions noted are these: E. coli DRC39 acrAB, higher = more signal, called active from +8 up or from −8 down.
The nature of assay [18]: growth of efflux-deficient E. coli DRC39 – strain DRC39, OD650, 48 h, E. coli filamentation inducers, primary screen (AID 1179).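 Note: screen aims at cell division blockers that make cells filament.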 As to conditions: E. coli DRC39 delta-acrAB growth, higher = more signal, called active from +8 up or from −8 down.
Assay [19] in a line: viability profiling in RPMI8226 myeloma cells – cell-based, resazurin fluorescence, basal, 24 h, PK04 Diversity Set, profiling panel (AID 1180).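 Note: RPMI8826 multiple myeloma cell line at 5000 cells per well; test concentration not given here.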 The conditions noted are these: higher = more signal.
Assay [20] concerns the target E3 ubiquitin-protein ligase XIAP (Homo sapiens) (UniProt P98170). Description: small molecules binding XIAP protein – biophysical, small-molecule microarray, fluorescence 635 nm, primary screen (AID 1181).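 Note: score merges 667 nm emission and signal to noise over triplicate slides.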 The conditions noted are these: higher = more signal.

The structures appear in SMILES notation. Activity calls are given as the source filed them. Unless noted, the rule behind the calls is not given here.

Chain of E3 ubiquitin-protein ligase XIAP (Homo sapiens) (P98170 whole entry, looked up): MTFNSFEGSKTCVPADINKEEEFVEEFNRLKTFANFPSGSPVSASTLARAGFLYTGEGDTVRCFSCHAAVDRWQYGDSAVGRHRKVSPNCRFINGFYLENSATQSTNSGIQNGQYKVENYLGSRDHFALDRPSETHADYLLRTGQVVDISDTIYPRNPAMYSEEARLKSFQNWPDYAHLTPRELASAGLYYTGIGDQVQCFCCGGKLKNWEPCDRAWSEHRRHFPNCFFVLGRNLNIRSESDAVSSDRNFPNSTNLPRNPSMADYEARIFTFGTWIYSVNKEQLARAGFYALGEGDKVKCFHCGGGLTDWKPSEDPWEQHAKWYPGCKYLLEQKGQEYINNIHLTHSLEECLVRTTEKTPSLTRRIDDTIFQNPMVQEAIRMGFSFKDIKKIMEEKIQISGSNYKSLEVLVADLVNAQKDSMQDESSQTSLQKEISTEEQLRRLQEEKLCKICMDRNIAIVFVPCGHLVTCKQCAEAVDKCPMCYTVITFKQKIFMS

Turning to `COc1cc(Br)cc(C(O)C2C=CC3C(=O)N(C)C(=O)C3N2N2CCCCC2)c1OC` (stereo not given), the z-score is -1.12 in assay [1]; -0.456 in assay [2]; -0.315 in assay [3]; -1.68 in assay [4]; -0.18 in assay [5]; -1.05 in assay [6]. The z-score in assay [7] was -0.535 (inactive); in assay [8] it was 0.672; in assay [9] it was -0.129; in assay [10] it was -0.318 (inactive); in assay [11], -1.17; in assay [12], -1.43 (inactive). Besides, the z-score in assay [13] was -1.17 (inactive); in [15], 0.406 (inactive); in [16] it was 1.25 (inactive); in assay [17] it was -0.596 (inactive); in assay [18], -0.683 (inactive); in assay [19] it was -1.07. For the same compound, the composite z-score in assay [14] was -0.282 (inactive); in [20] it was 0.0123.

Consider `CC(C)C[C@@H]1NC(=O)[C@@H]2C[C@H](C(=O)O)[C@H](c3cccc(OCCO)c3)N2C1=O`, for which the z-score in [1] was 0.196; in [2], 0.237; in [3] it was -0.404; in assay [4] it was 0.101; in assay [5], -0.57; in [6], 0.555. Further, the z-score in [7] is -0.531 (inactive); in assay [8], 0.719; in assay [9], 0.897; in assay [10], 0.0499 (inactive); in assay [11], -0.314; in assay [12] it was -0.0664 (inactive). Further, the z-score in assay [13] is 0.254 (inactive); in assay [15], -0.447 (inactive); in assay [16] it was -0.747 (inactive); in assay [17], 0.398 (inactive); in [18], -0.263 (inactive); in assay [19], 0.294. Besides, the composite z-score is -1.16 (inactive) in assay [14] and -0.059 in assay [20].

With `CC(C)C(=C=CC[C@@H](O)c1ccc(OCCO)cc1)C[C@@H](O)c1ccccn1`, the z-score is -0.343 in [1]; -1.03 in assay [2]; 0.411 in assay [3]; -0.473 in [4]; -0.3 in assay [5]; -0.737 in assay [6]. Moreover, the z-score in assay [7] is 0.00461 (inactive); in assay [8] it was 0.0263; in assay [9] it was -0.698; in assay [10], -0.287 (inactive); in [11] it was -0.287; in assay [12] it was -0.492 (inactive). Also, the z-score was -0.426 (inactive) in assay [13]; 0.85 (inactive) in [15]; 0.406 (inactive) in [16]; -0.235 (inactive) in [17]; -0.0608 (inactive) in assay [18]; -0.538 in [19]. Also, the composite z-score is -11.9 (active) in [14] and 0.273 in [20].

Turning to `CCC(CC)C(O)C1C=CC2C(=O)NC(=O)C2N1Nc1ccc(Cl)cc1Cl` (stereo not given), the z-score is -1.36 in assay [1]; -0.326 in assay [2]; -0.751 in [3]; -1.38 in assay [4]; -0.82 in assay [5]; -2.18 in assay [6]. For the same compound, the z-score in assay [7] is -0.446 (inactive); in [8], -0.661; in assay [9], -0.246; in assay [10], -0.929 (inactive); in assay [11], -1.82; in assay [12], -3.65 (inactive). The z-score in assay [13] is -1.46 (inactive); in assay [15], 1.26 (inactive); in assay [16], 1.27 (inactive); in assay [17], -0.682 (inactive); in [18], -0.459 (inactive); in assay [19] it was -1.52. Moreover, the figures for the composite z-score in [14] and in assay [20] were 0.925 (inactive) and 0.0187, respectively.

In the case of `Cc1nc2cc(Br)ccc2c(=O)o1`, the z-score in [1] is 0.504; in assay [2] it was 0.703; in [3], 0.368; in assay [4] it was 0.729; in assay [5], 0.834; in assay [6], 1.37. Moreover, the z-score in assay [7] is 0.499 (inactive); in assay [8], 0.649; in assay [9], 0.392; in [10], 0.235 (inactive); in assay [11] it was 0.817; in assay [12], -0.691 (inactive). In addition, the z-score in assay [13] was 0.065 (inactive); in assay [15], -0.214 (inactive); in assay [16] it was -1.08 (inactive); in assay [17], 0.705 (inactive); in [18], 1.42 (inactive); in assay [19] it was 1.21. The composite z-score in assay [14] was -0.442 (inactive); in [20] it was -0.0426.

Consider `C=CCNC(=O)[C@@H]1[C@H]2C(=O)O[C@H](c3ccccc3)[C@H](c3ccccc3)N2[C@H](c2ccc(OCCO)cc2)[C@@]12C(=O)Nc1ccc(C#CCC(C(=O)OC)C(=O)OC)cc12`, for which the z-score in assay [1] was -0.305; in [2] it was 1.09; in assay [3] it was 0.22; in assay [4] it was -3.45; in [5], -4.16; in [6], 0.644. Further, the z-score in assay [7] is 1.39 (inactive); in [8] it was -0.907; in [9], -1.63; in [10] it was 1.39 (inactive); in [11], 0.874; in assay [12] it was 1.12 (inactive). Further, the z-score in [13] is -6.55 (inactive); in [15], 1.89 (inactive); in assay [16], 2.26 (inactive); in [17], 0.196 (inactive); in assay [18], 0.286 (inactive); in assay [19], -5.98. Besides, the composite z-score in [14] is -4.92 (inactive); in assay [20], 0.132.

As to `COc1cc2c(cc1OC)CN(C(=O)[C@H]1[C@@H]3C(=O)O[C@@H](c4ccccc4)[C@@H](c4ccccc4)N3[C@@H](c3ccc(O)cc3)[C@]13C(=O)Nc1ccc(C#CCCO)cc13)CC2`, the z-score in [1] was 0.0351; in assay [2] it was 1.04; in assay [3], -0.162; in assay [4] it was -0.233; in [5], -1.46; in assay [6], -1.46. Besides, the z-score in assay [7] was 0.292 (inactive); in assay [8], -0.568; in [9], 0.0874; in assay [10], 0.125 (inactive); in assay [11], -0.29; in assay [12], 0.966 (inactive). The z-score is 0.577 (inactive) in assay [13]; 0.393 (inactive) in assay [15]; 1.16 (inactive) in assay [16]; 0.0945 (inactive) in assay [17]; -0.712 (inactive) in assay [18]; 0.756 in assay [19]. The composite z-score in assay [14] is 0.857 (inactive); in assay [20] it was -0.249.

For `CCCCN1CC=CC23O[C@@H]4C=CCCOC(=O)C4[C@H]2C(=O)N(CCCCCCO)[C@@H]3C1=O` (stereo not given in full), the z-score in assay [1] is 0.384; in [2], -0.585; in assay [3] it was 0.441; in assay [4] it was 1.51; in [5], -0.363; in [6] it was 0.493. In addition, the z-score is 0.271 (inactive) in assay [7]; -0.109 in assay [8]; -0.399 in assay [9]; -0.176 (inactive) in [10]; 0.0635 in assay [11]; 0.254 (inactive) in [12]. In addition, the z-score in assay [13] was -0.846 (inactive); in assay [15], -0.14 (inactive); in [16], 0.308 (inactive); in [17], 0.013 (inactive); in assay [18], 0.383 (inactive); in assay [19], -0.461. Besides, the composite z-score in assay [14] is -1.01 (inactive); in assay [20] it was -0.141.

Take `CCCC#C[Si](O[C@H](CC)c1cn(Cc2cccc(Cl)c2)nn1)(C(C)C)C(C)C`: the z-score in assay [1] is 1.19; in [2], -1.07; in assay [3], 1.58; in assay [4] it was -1.07; in [5] it was -0.223; in [6] it was -0.742. Also, the z-score in assay [7] is -0.228 (inactive); in assay [8], -0.112; in assay [9], -0.916; in [10] it was 0.158 (inactive); in assay [11], 0.345; in assay [12], -12.9 (active). Besides, the z-score in [13] was 0.0454 (inactive); in assay [15], -0.0057 (inactive); in [16], 0.61 (inactive); in [17] it was 1.11 (inactive); in assay [18], 0.775 (inactive); in assay [19], 0.33. Besides, the composite z-score in assay [14] is -0.345 (inactive); in assay [20], -0.0855.

Values taken from PubChem BioAssay.
